From PubChem BioAssay AID2284374 (EPA ToxCast)
Inconclusive results are not listed. Active and inactive are the calls of the source. Rule for the calls: active = hit-call score of the fitted dose curve at least 0.9, where 1 is the maximum; inconclusive = response in the unintended direction; inactive = score below 0.9.

The compounds below were run against human Peroxisome Proliferator-activated Receptor delta (PPARd), PPARD (gene 5467) (UniProt Q03181) (assay: ERF_US_NR_hPPARD: Eurofins (ERF) Nuclear Receptor (NR) Cell Based Protein-Protein Interaction LeadHunter Assay for human Peroxisome Proliferator-activated Receptor delta (PPARd) Agonism).
human Peroxisome Proliferator-activated Receptor delta (PPARd), PPARD (gene 5467), sequence (Q03181 whole entry, looked up): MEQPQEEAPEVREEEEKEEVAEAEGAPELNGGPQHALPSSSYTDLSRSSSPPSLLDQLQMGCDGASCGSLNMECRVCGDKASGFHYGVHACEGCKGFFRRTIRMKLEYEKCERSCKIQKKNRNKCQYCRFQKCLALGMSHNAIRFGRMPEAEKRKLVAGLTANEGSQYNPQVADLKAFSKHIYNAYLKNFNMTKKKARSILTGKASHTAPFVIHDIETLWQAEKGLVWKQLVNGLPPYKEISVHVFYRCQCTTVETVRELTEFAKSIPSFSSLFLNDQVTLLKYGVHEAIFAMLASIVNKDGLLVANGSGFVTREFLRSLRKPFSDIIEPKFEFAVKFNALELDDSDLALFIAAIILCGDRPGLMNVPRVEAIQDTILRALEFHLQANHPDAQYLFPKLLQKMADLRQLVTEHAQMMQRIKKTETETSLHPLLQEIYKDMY
Experimental: ERF_US_NR_hPPARD is a cell-based, single-readout assay that uses extracted gene-proteins in a cell-line assay. Measurements were taken 5 hours after chemical dosing in a 384-well plate. See PPARdelta Human NHR Cell Based Agonist Protein-Protein Interaction Assay, DiscoverX.ERF_US_NR_hPPARD is an assay component calculated from the ERF_US_NR_hPPARD assay. It is designed to measure radioligand binding using a type of binding reporter as detected by scintillation counting with radiometry technology.Data from the assay component ERF_US_NR_hPPARD was analyzed at the assay endpoint, ERF_US_NR_hPPARD, in the positive analysis fitting direction relative to DMSO as the negative control and baseline of activity. Using a type of binding reporter, gain-of-signal activity can be used to understand changes in binding as they relate to gene PPARD. To generalize the intended target to other relatable targets, this assay endpoint is annotated to the nuclear receptor intended target family, where the subfamily is non-steroidal.
Cells were seeded in a total volume of 20 uL into white walled, 384-well microplates and incubated at 37C overnight prior to testing. Briefly, intermediate dilution of sample stocks was performed to generate 5X sample in assay buffer. 5 uL of 5X sample was added to cells and incubated at 37C for 300 minutes. […] The results are expressed as a percent efficacy of the control ligand.
`O=C(CC(=O)C(F)(F)C(F)(F)C(F)(F)F)c1cccs1` was tested, and the outcome was “inactive”. `O=C(O)CCC(F)(F)C(F)(F)C(F)(F)F` was tested, and the outcome was “inactive”.
